The source of these data is PubChem BioAssay.

The structures appear in SMILES notation. “And” between values parts separate entries of the source, which are not always exact repeats. Identical values can stand only once. The source made the active and inactive calls.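 How the source made its calls, unless noted: active means inhibition at or above 50% relative to wild type and mutant plate controls; inactive means inhibition below 50%.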

Experiment [1] in a line: inhibitors of TNFa-induced NFkB p65 translocation, primary screen, imaging, HUVEC, MLSMR starter and 10KST1 sets (AID 438;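 active means inhibition above 20% together with a positive visual image hit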;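 further: compound added about 3h40 before a 20 min TNFalpha stimulation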;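 on inhibition: signal is the nuclear over cytoplasmic p65 intensity ratio per well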). The following applies: HUVEC TNFa-induced p65 nuclear translocation; cell count: measured here: nuclei count (cytotoxicity indicator), at 2.08 µM; inhibition: at 2 µM, stronger effect = higher value, 0% TNFa-plus-vehicle, 100% no-TNFa wells.
Experiment [2] is described as follows: endothelial E-selectin expression blockers – imaging, HUVEC, immunofluorescence, MLSMR starter and 10KST1 sets, primary screen (AID 487;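 active means visually confirmed hit in the image check and inhibition above 20%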;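 on inhibition: signal is fraction of cell area covered by stained E-selectin grains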;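 on nuclei count: 100% = median nuclei count of all wells on the same plate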). The following applies: HUVEC TNFalpha-induced E-selectin immunofluorescence imaging, at 2 µM; inhibition: stronger effect = higher value; nuclei count: measured here: cell number, toxicity.
Experiment [3] in a line: Primary imaging screen for DUSP6 inhibitors that restore phospho-Erk in transfected HeLa cells, chemical complementation (AID 609;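 active means compounds giving at least 50% inhibition in the cell-based MKP-3 phosphatase rescue imaging test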;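 on inhibition: phospho-Erk level distribution per well compared with pooled transfected vehicle control wells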). The note with it: HeLa MKP-3 transfected, phospho-Erk imaging KS statistic, at 10 µM, cells stimulated with TPA for 15 min.
Experiment [4] addresses Dual specificity protein phosphatase 6 (Homo sapiens) (UniProt Q16828). The description is as above. The following applies: HeLa MKP-3 transfected, phospho-Erk imaging KS statistic; at 10 µM; stronger effect = higher value; cells stimulated with TPA for 15 min.
Experiment [5] addresses Voltage-gated potassium channel subunit beta-2 (Rattus norvegicus) (UniProt P62483). Kind of experiment: inhibitors of rat Kvbeta2 reductase activity – biochemical, NADPH fluorescence, primary screen (AID 622;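 active means fluorescence slope higher than the sample average by over 3 SD, cut at about -0.22 in these data, passing the limit was not always enough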;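 further: slope of raw intensity against log time taken from 70 to 1610 s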). The note with it: recombinant KvBeta, 4-cyanobenzaldehyde reduction, at 10 µM, stronger effect = higher value.
For experiment [6] the target is unchanged. Description: enhancers of rat Kvbeta2 NADPH turnover – biochemical, NADPH fluorescence, primary screen (AID 623;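 active means NADPH fluorescence slope more negative than the mean of all samples by about 3 SD, 99.7% confidence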;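 further: fluorescence intensity change per second fitted from 20 to 320 s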). The following applies: Recombinant KvBeta, NADPH fluorescence decrease slope, 10 min; at 10 µM; stronger effect = lower value.
For experiment [7], the target named is Alpha-2C adrenergic receptor (Homo sapiens) (UniProt P18825). Kind of experiment: compounds altering alpha2C-coupled GIRK flux – cell-based, HEK293 alpha2C/GIRK1/2, thallium flux, primary screen (AID 624;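 active means fluorescence slope after compound addition differing from the mean of all screened samples at 99.7% confidence, in either direction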;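 further: slope of fluorescence ratio to pre-addition baseline per second over 15 to 24 s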). The note with it: thallium flux BTC fluorescence, at 10 µM, actives lie on both sides.
Experiment [8] is described as follows: inhibitors of larval lipid processing in zebrafish, primary screen, whole organism, PED6 fluorescence, gall bladder and intestine (AID 686;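 active means a full or partial loss of lipid-probe fluorescence in the fish gall bladder, intestine or both, judged by eye; inactive means no fluorescence loss, or compound toxic to the fish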;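 further: larvae 5 to 7 days old with five fish per well; signal comes from phospholipase A2 cleavage of quenched PED6 carried via bile; overnight exposure to compound and PED6 before scoring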). The note with it: Zebrafish larvae PED6 lipid processing, fluorescence scoring; screened at 20 µM (by protocol).
Experiment [9] in a line: loss of swimming-algae plug formation – whole organism, Chlamydomonas reinhardtii, WT vs cilia-less mutant, absorbance, 96-well, primary screen (AID 463189).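 Further: 0% = wild type cc124 cells in DMSO and 100% = ciliumless bld1 mutant cells.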 The following applies: Chlamydomonas reinhardtii gravitaxis, OD600 absorbance, 2 days; at 10 µM; stronger effect = higher value.
A short description of experiment [10]: blockers of RIG-like receptor reporter activation – cell-based, Sendai virus stimulus, luciferase, 10K MLSCN set, TLR/RLR signaling modifier project, primary screen (AID 602276;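 active means inhibition at or above 50% at 10 µM; inactive means inhibition below 50%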;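 further: firefly luciferase from ISG56 promoter only with Renilla not read in this screen; 0% = Sendai virus plus DMSO and 100% = medium plus DMSO without virus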). The following applies: HEK293 RL24 IRF3 luciferase reporter, at 10 µM, stronger effect = higher value.
Experiment [11] can be described thus: TLR3 IRF3 reporter activation blockers – cell-based, poly I:C stimulus, luciferase, 10K MLSCN set, primary screen (AID 602277;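 active means inhibition of the reporter signal at or above 50%; inactive means inhibition below 50%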). The note with it: HEK293-TLR3 RL24 IRF3 luciferase reporter, at 10 µM, stronger effect = higher value.
Experiment [12] in a line: reduction of polyQ htt aggregates in cells – imaging, exon1htt(103Q)mCFP cells, high-content imaging, primary screen (AID 483;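 active means visual image review flags a hit and inhibition of aggregation exceeds 20%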;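 further: compound exposure lasted 3 days before fixation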;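 on nuclei count: percent of the per-plate median nuclei count of sample wells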). The following applies: exon1htt(103Q)mCFP cell line, aggregate imaging, at 2 µM; inhibition of aggregation: stronger effect = higher value; nuclei count: measured here: cell count, toxicity.
Experiment [13] deals with Muscarinic acetylcholine receptor M4 (Homo sapiens) (UniProt P08173). Description: M4-linked GIRK flux change, two-sided – cell-based, HEK293 M4/GIRK, thallium flux, BTC-AM, M4 allosteric agonist project, primary screen (AID 625;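 active means fluorescence slope after compound addition differing from the mean of all tested samples at 99.7% confidence, mostly higher but some lower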;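 further: thallium influx through GIRK channels coupled to M4 in HEK293 cells with BTC-AM dye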). The note with it: at 10 µM, actives lie on both sides.
The mark [14] stands for this setting: measured here: cell density z-score.
Where [15] appears, read: measured here: nuclear c-Myc green intensity z-score.
[16] abbreviates: measured here: nuclear pErk red intensity z-score, stronger effect = higher value.

Sequence of Alpha-2C adrenergic receptor (Homo sapiens) (P18825 whole entry, looked up): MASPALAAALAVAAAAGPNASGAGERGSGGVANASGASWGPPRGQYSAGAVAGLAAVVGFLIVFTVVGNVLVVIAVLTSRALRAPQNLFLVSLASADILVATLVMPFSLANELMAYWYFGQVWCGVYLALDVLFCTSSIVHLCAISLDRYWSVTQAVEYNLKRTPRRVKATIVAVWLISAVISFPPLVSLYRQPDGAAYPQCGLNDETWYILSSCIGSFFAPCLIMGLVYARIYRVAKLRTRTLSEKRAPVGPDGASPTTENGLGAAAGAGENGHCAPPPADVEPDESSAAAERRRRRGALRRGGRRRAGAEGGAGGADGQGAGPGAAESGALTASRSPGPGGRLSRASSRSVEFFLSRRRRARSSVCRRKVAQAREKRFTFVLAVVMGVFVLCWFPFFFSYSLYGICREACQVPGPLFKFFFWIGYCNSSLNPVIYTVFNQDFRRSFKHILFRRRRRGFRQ
Sequence of Voltage-gated potassium channel subunit beta-2 (Rattus norvegicus) (P62483 whole entry, looked up): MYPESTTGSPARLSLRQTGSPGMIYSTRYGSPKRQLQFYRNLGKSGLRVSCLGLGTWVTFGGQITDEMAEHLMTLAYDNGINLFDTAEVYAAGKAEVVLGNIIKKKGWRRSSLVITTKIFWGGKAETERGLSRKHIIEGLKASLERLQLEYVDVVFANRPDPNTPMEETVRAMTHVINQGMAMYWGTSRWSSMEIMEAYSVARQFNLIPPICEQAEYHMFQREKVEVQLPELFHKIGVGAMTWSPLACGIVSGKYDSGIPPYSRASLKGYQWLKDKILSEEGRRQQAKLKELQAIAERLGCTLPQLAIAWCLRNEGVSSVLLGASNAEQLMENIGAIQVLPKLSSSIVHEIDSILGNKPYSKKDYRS
Sequence of Dual specificity protein phosphatase 6 (Homo sapiens) (Q16828 whole entry, looked up): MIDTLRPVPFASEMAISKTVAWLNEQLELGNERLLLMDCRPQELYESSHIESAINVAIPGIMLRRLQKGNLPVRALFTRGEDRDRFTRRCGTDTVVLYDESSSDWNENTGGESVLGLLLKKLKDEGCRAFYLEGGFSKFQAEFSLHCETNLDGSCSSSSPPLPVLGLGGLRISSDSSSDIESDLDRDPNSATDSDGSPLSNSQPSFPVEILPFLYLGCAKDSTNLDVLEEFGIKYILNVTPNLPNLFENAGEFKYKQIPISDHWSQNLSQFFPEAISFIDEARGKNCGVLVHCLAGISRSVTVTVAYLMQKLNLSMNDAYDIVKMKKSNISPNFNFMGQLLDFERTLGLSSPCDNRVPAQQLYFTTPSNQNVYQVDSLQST
Sequence of Muscarinic acetylcholine receptor M4 (Homo sapiens) (P08173 whole entry, looked up): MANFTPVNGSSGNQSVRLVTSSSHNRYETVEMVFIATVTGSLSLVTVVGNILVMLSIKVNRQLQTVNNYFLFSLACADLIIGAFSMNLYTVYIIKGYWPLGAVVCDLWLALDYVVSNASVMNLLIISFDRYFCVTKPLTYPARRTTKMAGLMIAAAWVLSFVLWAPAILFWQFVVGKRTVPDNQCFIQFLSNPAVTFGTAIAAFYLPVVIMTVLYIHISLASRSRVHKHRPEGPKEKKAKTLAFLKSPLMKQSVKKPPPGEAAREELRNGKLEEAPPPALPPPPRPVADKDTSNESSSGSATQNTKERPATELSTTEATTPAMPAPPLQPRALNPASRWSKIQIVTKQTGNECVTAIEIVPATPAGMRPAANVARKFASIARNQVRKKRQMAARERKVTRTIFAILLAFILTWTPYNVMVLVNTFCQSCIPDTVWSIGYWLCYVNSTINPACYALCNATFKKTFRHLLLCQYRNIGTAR

On to `Cc1cc(NS(=O)(=O)c2ccc(N)cc2)no1`, for which the cell count in experiment [1] is 614. Further, the inhibition in [1] was 2.1% (inactive); in [2], -43.4% (inactive); in experiment [4], -5.24% (inactive); in [9] it was 1.6% (inactive); in experiment [10] it was 19.8% (inactive); in experiment [11] it was 31.9% (inactive). The compound also came in with a nuclei count in experiment [2] of 117%. Besides, the z-score in experiment [3] (setting [14]) was -1.02; in experiment [3] (setting [15]), -0.449; in [3] (setting [16]) it was 1.11. Moreover, in experiment [5], the fluorescence slope was -0.445 (inactive). For the same compound, the NADPH fluorescence slope in experiment [6] is -2.3e-05 (inactive). In addition, in experiment [7], the slope was 0.00461 (inactive). Further, the call in [8] was inactive.

In the case of `Cc1oncc1C(=O)Nc1ccc(C(F)(F)F)cc1`, in [1], the cell count was determined as 554. For the same compound, the inhibition is -5.4% (inactive) in experiment [1]; -80% (inactive) in experiment [2]; -10.4% (inactive) in experiment [4]; -2.73% (inactive) and -10% (inactive) in [9]; -116% (inactive) in [10]; -197% (inactive) in experiment [11]. The compound also returned a nuclei count in experiment [2] of 111%. The z-score in [3] (setting [14]) was found to be 0.779; in experiment [3] (setting [15]), 0.543; in experiment [3] (setting [16]), 0.25. The fluorescence slope in [5] was -0.489 (inactive). Besides, in experiment [6], the NADPH fluorescence slope was -4.6e-05 (inactive). Further, the slope in experiment [7] was 0.00635 (inactive). Further, in experiment [8], the result was inactive.

As for `CNCCCN1c2ccccc2CCc2ccccc21`, in experiment [1], the cell count was determined as 539. The inhibition in experiment [1] is -8.9% (inactive); in experiment [2], -27% (inactive); in experiment [4], 15.3% (inactive); in experiment [9], -1.03% (inactive) and 0.865% (inactive); in experiment [10] it was 0.658% (inactive); in [11] it was 24.2% (inactive). For the same compound, in experiment [2], the nuclei count was 118%. The z-score in experiment [3] (setting [14]) was -1.38; in [3] (setting [15]), -0.202; in experiment [3] (setting [16]), 2.91. Also, the fluorescence slope in [5] is -0.533 (inactive). Further, the NADPH fluorescence slope in [6] is -5.3e-05 (inactive). Besides, the slope in experiment [7] is 0.00468 (inactive). In addition, the result in experiment [8] was inactive.

Regarding `O=C(C1CC1(c1ccccc1)c1ccccc1)N1CCOCC1` (configuration not stated), the cell count in experiment [1] worked out at 402. The inhibition is -6.3% (inactive) in experiment [1]; -60.9% (inactive) in [2]; -0.584% (inactive) in experiment [4]; 35% (inactive) in experiment [9]; 18.5% (inactive) in experiment [10]; 22.6% (inactive) in [11]. Further, the inhibition of aggregation in experiment [12] was 13.6% (inactive). Besides, the nuclei count in experiment [12] was determined as 80.6%; in [2], 150%. In addition, the z-score in [3] (setting [14]) is 0.0865; in experiment [3] (setting [15]) it was -1.65; in [3] (setting [16]), -0.311. In addition, the fluorescence slope was -0.416 (inactive) in [5] and 0.00482 (inactive) in [13]. Also, in experiment [6], the NADPH fluorescence slope is -6.1e-05 (inactive). Also, in experiment [8], the call was inactive.

Take `Fc1cc(F)c(F)c(SCCc2ccncc2)c1F`: the cell count in experiment [1] is 541. In addition, the inhibition in experiment [1] is -0.9% (inactive); in [4], -7.28% (inactive); in experiment [9], 97.5% (active); in experiment [10], 7% (inactive); in [11], -1.64% (inactive). The inhibition of aggregation in experiment [12] was -11.2% (inactive). Besides, in experiment [12], the nuclei count was 104%. For the same compound, the z-score in [3] (setting [14]) turned out to be 0.361; in [3] (setting [15]), 0.923; in [3] (setting [16]), 0.0696. For the same compound, the fluorescence slope in experiment [5] was -0.422 (inactive). Besides, the NADPH fluorescence slope in experiment [6] was -1.5e-05 (inactive). Besides, the slope in experiment [7] was 0.0056 (inactive). Besides, the outcome in experiment [8] was inactive.
